Laboratory results reported in PubChem BioAssay AID588475 (Sanford-Burnham Center for Chemical Genomics, 2011).
Several values for one entry are separate records, joined by “and”; a condition that tells them apart may be missing. Identical values can stand only once. Among all 350,000 compounds or so, about 2,100 (0.6%) were called active. The sample holds actives, similar compounds and a random draw of the others, so the mix is not that of the screen.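 How the source made its calls: active means inhibition of the ligand-induced calcium signal above about 50% at the single tested concentration (limit read from the data); inactive means the rest.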 More than one record can exist for a structure, and the calls need not agree.

assay: antagonists of CRF-BP/CRF-R2 complex, primary screen, cell-based, HEK293, calcium dye fluorescence, uHTS (AID 588475); conditions: CRF-induced calcium fluorescence, at 11.8 µM, stronger effect = higher value

SMILES | inhibition
CCCCN(CC)CCNC(=O)CCNC(=O)Cn1ccc2ccccc2c1=O | -0.99% (inactive)
COc1cccc(NC(=S)C(C#N)=C2N(C)c3ccccc3N2C)c1 | 79.1% (active)
NC1=NC(=O)S/C1=C\c1ccc(O)cc1 | 51% (active)
COCCCNC(=O)c1ccc(CNS(=O)(=O)c2ccc(NC(C)=O)cc2)cc1 | -2.43% (inactive)
COc1ccc(C(CC(=O)Nc2ccc(C)cc2)NC(=O)C(F)(F)F)cc1 (stereo unspecified) | -3.52% (inactive)
CCOC(=O)N1CCN(C(=O)Cn2cnc3ccccc3c2=O)CC1 | 72.2% (active)
CN1CCOC1c1ccc(C2OCCN2C)cc1 (stereo unspecified) | 4.93% (inactive)
COC(=O)C(NC(=O)c1ccc(OC)cc1)(Nc1ncc(S(=O)(=O)c2ccc([N+](=O)[O-])cc2)s1)C(F)(F)F (stereo unspecified) | 72.6% (active)
Cc1nc(C)c2c(c1C(F)(F)F)-c1ccccc1C2(F)F | -1.72% (inactive)
Cc1ccc(NC(=O)Cn2sc3ccccc3c2=O)cc1 | 3.99% (inactive)
Cc1cc([N+](=O)[O-])c(NC2CCCCC2)c([N+](=O)[O-])c1 | -26.8% (inactive)
COc1cc(OC)cc(C(=O)N[C@H](C(=O)OCC(=O)NC(C)c2ccccc2)C(C)C)c1 (stereo partly specified) | -108% (inactive)
CN(CCOc1ccc(CC2SC(=O)NC2=O)cc1)c1ccccn1 (stereo unspecified) | 66.6% (active) and 12.6% (inactive)
Cc1ccccc1-c1cc(C(=O)NCc2cccs2)n(CC2CC(c3cccnc3)=NO2)n1 (stereo unspecified) | 9.77% (inactive)
CC(C)(C)NC(=O)Cn1cnc([N+](=O)[O-])n1 | 4.8% (inactive)
COc1ccc(NC(=O)C(=O)NCC(=O)Nc2cccc(C(F)(F)F)c2)cc1 | 55.4% (active)
CC(C)C(NS(=O)(=O)c1cccs1)C(=O)Nc1nc(C(C)(C)C)cs1 (stereo unspecified) | 7.44% (inactive)
CC1CCN(C(=O)/C(=C\c2ccccc2)NC(=O)c2ccccc2)CC1 | 8.16% (inactive)
CN(CCC(=O)Nc1cc(S(=O)(=O)N(C)C)ccc1Cl)CC(=O)Nc1ccc(F)cc1 | -7.88% (inactive)
C=CCNC(=S)N/N=C/c1ccc(OCc2ccccc2)cc1 | 95.3% (active)
O=C(OCC(=O)N1CCc2ccccc21)c1ccc([N+](=O)[O-])cc1 | -3.17% (inactive)
COc1cc(NC(=O)c2ccccc2NS(=O)(=O)c2ccc(Cl)s2)cc(OC)c1 | 90.5% (active)
O=C1c2ccccc2C2=Nc3ccccc3SC(c3ccccc3F)C12 (stereo unspecified) | -94.9% (inactive)

SMILES | inhibition
Cc1ccccc1Nc1scc(-c2ccc(Br)cc2)[n+]1-c1ccccc1C | 56.5% (active)
COCC(=O)N1CCc2ccc(NC(=O)c3ccccc3Cl)cc2C1 | 6.03% (inactive)
COc1ccc(NC2CC(=O)N(C)C2=O)cc1 (stereo unspecified) | 20.5% (inactive)
CCNC(=O)COC(=O)CCNC(=O)c1cccc(C)c1 | 3.93% (inactive)
COc1ccc(C2(c3ccc(OC)cc3)NC(=O)N(CC(=O)Nc3cc(C)on3)C2=O)cc1 | -31.2% (inactive)
CN(C)CCN(C(=O)CN1C(=O)c2ccccc2C1=O)c1nc2cc3c(cc2s1)OCCO3 | 85.2% (active)
C/C(CC(=O)Nc1cccc(C(F)(F)F)c1)=N\NC(=O)C(=O)NCC(C)C | -3.29% (inactive)
COc1ccccc1N(C)S(=O)(=O)c1ccc(Cl)c(C(=O)N2CCC(C(N)=O)CC2)c1 | 17.1% (inactive)
CCOc1cc(/C=C(/C#N)c2ccc(Cl)cc2)cc(Cl)c1OCC(=O)O | 57.4% (active)
COc1cc(CC(=O)NCc2cccs2)cc(OC)c1OC | 63.8% (active)
CN(C)S(=O)(=O)c1cccc(NC(=S)N/N=C/C(=O)c2ccccc2)c1 | 3.21% (inactive)
Cc1ccc(NS(=O)(=O)c2ccc(N/N=C/c3ccccc3OCC(=O)O)c([N+](=O)[O-])c2)c(C)c1 | 63.5% (active)
Cc1ccc(NS(=O)(=O)c2ccc(C(C)C)cc2)cc1S(=O)(=O)N1CCOCC1 | -10.7% (inactive)
CN(C)/C(=N\OC(=O)c1ccccc1)c1nonc1N | 28.8% (inactive)
CCS(=O)(=O)C1=NSC2=NC(=O)/C(=C\c3ccc(OS(=O)(=O)c4ccccc4)cc3)C(=N)N21 | 0.32% (inactive)
CC(NC(=O)COC(=O)C1CCN(S(=O)(=O)c2ccccc2C(F)(F)F)CC1)c1ccccc1 (stereo unspecified) | -1.56% (inactive)
O=C(NNc1c2ccccc2nc2ccccc12)c1cc2ccccc2cc1O | 53.2% (active)
O=C(O)c1ccc(/C=N/NC(=S)NCc2ccccc2)cc1 | 3.62% (inactive)
Cc1cc(NC(=O)CN2C(=O)NC(CC(C)C)C2=O)no1 (stereo unspecified) | 56.2% (active)
CCOC(=O)N1CCN(S(=O)(=O)c2cc3c(cc2C)NC(=O)CO3)CC1 | -1.54% (inactive)
CN(C)C(=O)c1nc2ccc(Cl)cn2c1CNCc1cccc(OC(F)(F)F)c1 | 21% (inactive)
Cc1cc([N+](=O)[O-])ccc1NC1CCCC1 | 72% (active)
CC1(C)C/C(=N/Nc2ccc([N+](=O)[O-])cc2[N+](=O)[O-])C(C)(C)O1 | -6.77% (inactive)

SMILES | inhibition
COC(=O)C(CC(=O)Nc1cc(C)ccc1C)Nc1ccccc1OC (stereo unspecified) | 70.2% (active)
CCOCC(=O)Nc1ncc(S(=O)(=O)c2ccc([N+](=O)[O-])cc2)s1 | -6.17% (inactive)
CCn1c(SCC(=O)NC2CC2)nnc1-c1ccccn1 | 2.34% (inactive)
CCNC(=O)NNC(=O)C1CC(c2cccs2)=NO1 (stereo unspecified) | 0.63% (inactive)
COc1ccccc1C(=O)Nc1ccccc1C(=O)Nc1ccccc1 | 6.12% (inactive)
O=C(N[C@H]1C/C=C\C(c2ccc(F)cc2)N(Cc2ccccc2)C(=O)C1)OCC1c2ccccc2-c2ccccc21 (stereo partly specified) | -13.4% (inactive)
CCn1cc(/C=C2/SC(=S)NC2=O)c(C)n1 | 13.4% (inactive)
COc1ccccc1C(=O)Nc1ccc(C)c(S(=O)(=O)N2CCCCC2)c1 | -0.27% (inactive)
CCc1nn(CCCC(=O)NCc2ccc(C)cc2)c(=O)c2cc3occc3n12 | -4.08% (inactive)
O=C(COC(=O)c1ccc(N2CCCC2=O)cc1)c1ccc(OC(F)F)cc1 | 4.33% (inactive)
CCN(CC)CCN(C(=O)c1cc(Cl)sc1Cl)c1nc2cc3c(cc2s1)OCO3 | -22.2% (inactive)
COc1ccc(C)cc1NC(=O)Nc1ccccc1SC | 23.5% (inactive)
COC(=O)C1=CO[C@@H](O[C@@H]2O[C@H](CO)[C@@H](O)[C@H](O)[C@H]2O)C2C1C[C@H](O)[C@@H]2C (stereo partly specified) | 1.31% (inactive)
CN(C)CCCO/N=C(\c1ccccc1)c1ccncc1 | 1.7% (inactive)
Cc1ccc(OCc2nnc(NC(=O)OCC(C)C)s2)cc1 | -2.73% (inactive)
COc1ccc(-n2nnnc2SCC(=O)c2ccc(OC)c(OC)c2)cc1 | 51.1% (active)
Cc1ccc(NC(=O)c2oc3ccccc3c2C)c([N+](=O)[O-])c1 | -13.1% (inactive)
CCCn1nc(Oc2nc(NC(C)C)nc(N(C)C)n2)ccc1=O | 2.18% (inactive)
CN(C)CCN(C(=O)C1=COCCO1)c1nc2ccc(Cl)cc2s1 | -9.68% (inactive)
Cc1ccc(/C=N/NC(=S)Nc2cccc(S(=O)(=O)N(C)C)c2)o1 | 82.9% (active)
COc1cccc(OC)c1C(=O)N1CCN(Cc2cccnc2)CC1 | 56.1% (active)
Cc1ccc(C(=O)c2coc3ccc(O)c(CN(C)C)c23)cc1 | -15.4% (inactive)
O=C(Cn1cnc([N+](=O)[O-])n1)NCCc1ccccc1 | 67.5% (active)

SMILES | inhibition
COCCN(C(=S)Nc1ccccc1OC)C1CCN(C(C)C)CC1 | -0.52% (inactive)
CS(=O)(=O)N(Cc1nc2sc3c(c2c(=O)[nH]1)CCCC3)C1CCCCC1 | -0.95% (inactive)
Cc1cccc(CSc2nnc(C)c(=O)n2N)c1 | 18.4% (inactive)
COCCn1c(C)cc(C(=O)CSc2nc3ccccc3c(=O)n2C(C)COC)c1C (stereo unspecified) | 25.5% (inactive)
COc1cccc(CNC(=O)CCC2CCCN(C(=O)c3ccoc3C)C2)c1 (stereo unspecified) | -2.45% (inactive)
O=C(NCCCN1CCOCC1)c1ccccc1NS(=O)(=O)c1ccc(Br)cc1 | 1.32% (inactive)
O=C(CSc1nc(-c2ccccc2)cs1)Nc1cccc([N+](=O)[O-])c1 | 27.9% (inactive)
CC1CN/C(=C\C(=O)c2ccc(Br)cc2)C(=O)N1 (stereo unspecified) | 12.3% (inactive)
Cc1nn(C(=O)c2ccoc2C)c(N)c1-c1ccccc1 | 4.6% (inactive)
Cc1nn(-c2ccccc2)c(C)c1/C=C/C(=O)OC(C)C(N)=O (stereo unspecified) | 23.7% (inactive)
CC(CO)(CO)NC(=O)c1ccc(=O)[nH]n1 | 2.66% (inactive)
COc1ccc(C2=NOC(Cn3nc(C(=O)NCc4ccc5c(c4)OCO5)cc3-c3ccccc3)C2)cc1 (stereo unspecified) | 1.87% (inactive)
COc1ccc(CCNC(=O)COC(=O)c2ncc(Cl)c(Cl)c2Cl)cc1OC | -0.24% (inactive)
Cc1c(C(=O)OCC(=O)N(CCC#N)c2ccccc2)oc2c1ccc1ccccc12 | -18.4% (inactive)
Cc1ccc(C)c(C(=O)COC(=O)Cn2[nH]c(=O)c3ccccc3c2=O)c1 | 6.49% (inactive)
Cc1ccc(C)c(S(=O)(=O)N2CC(=O)Nc3ccccc32)c1 | -4.23% (inactive)
O=C(Nc1ccc(S(=O)(=O)Nc2nccs2)cc1)c1cccc(S(=O)(=O)N2CCOCC2)c1 | -0.01% (inactive)
O=C(Nc1ccccc1N1CCOCC1)c1ccncc1 | 4.16% (inactive)
O=C(N[C@@H]1C/C=C\C[C@@H](CC(=O)N(CCO)Cc2ccccc2)C(=O)N[C@H](Cc2ccccc2)COC1=O)OCC1c2ccccc2-c2ccccc21 | 1.02% (inactive)
O=C(NCC(=O)N(c1ccccc1)C(C(=O)NCC1CCCO1)c1ccccc1)c1cccs1 (stereo unspecified) | -1.33% (inactive)
COc1ccccc1C(=O)N1CCN=C1SCc1cccnc1 | 11.4% (inactive)
Cc1ccc(NC(=O)NC2CCCCC2)cc1S(=O)(=O)N1CCOCC1 | 5.45% (inactive)
